The full ranking holds about 68,000 sequences; the median of “fluorescence intensity (a.u.)” is about 9,100, and the highest 2% start at about 16,000. The sample as a whole holds a higher share of the highest values than the screen did.

We go through 54 sequences from publication PMC7819943, “Rice protein-binding microarrays: a tool to detect cis-acting elements near promoter regions in rice”.

Chain of OsWRKY34 (Q0JBA9 entry or part of it): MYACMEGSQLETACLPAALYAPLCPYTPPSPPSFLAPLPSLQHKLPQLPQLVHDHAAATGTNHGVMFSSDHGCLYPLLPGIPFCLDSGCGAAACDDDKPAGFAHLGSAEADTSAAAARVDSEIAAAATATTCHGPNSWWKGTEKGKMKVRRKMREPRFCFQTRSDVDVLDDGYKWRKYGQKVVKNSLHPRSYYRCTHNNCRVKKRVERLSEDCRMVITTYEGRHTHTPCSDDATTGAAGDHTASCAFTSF

For the test, the target named is OsWRKY34 (Oryza sativa, UniProt Q0JBA9 1-250). Briefly: protein-binding microarray (RPBM); PBS, 2% BSA, 51.3 ng/ul salmon testes DNA, 50 uM zinc acetate, 200 nM TF, 25 C, 1 h; high values mean tight binding. Particulars: protein: recombinant; tags: N-terminal polyhistidine and DsRed monomer fusion (pET32a); label: CyDye5-dUTP incorporated in the synthesized complementary strand; 3' TTTTT single-stranded linker to array surface; dsDNA, one strand shown. In outline:
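Transcription factors were made in E. coli BL21-CodonPlus as N-terminal fusions to a polyhistidine tag and DsRed, then purified on Ni–NTA. After primer extension with Cy5-dUTP and blocking with 2% BSA, a custom Agilent array was exposed for 1 h at 25 °C to 200 nM protein in PBS, 2% BSA, salmon testes DNA and 50 µM zinc acetate. Washed arrays were scanned on an Axon 4000B, and the binding signal is per-feature fluorescence intensity in arbitrary units.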
For the sequence “GCAGCTGATCGATCTGGTTTCTGCTTTGCTGCAACTCACTCGGAGTCACCTAGTGCAG”, the binding signal was 8870 fluorescence intensity (a.u.). Under “TGGTGACTGGGTAGGTGGTGGTGGTGGTGCGCGGCGGCGGCGGAGTCACCTAGTGCAG” stands 8620 fluorescence intensity (a.u.). Under “CAGTTTCCACCCTGGGTGGGGTGGGGCCCACCTGTCGGGGCGGAGTCACCTAGTGCAG” stands 9940 fluorescence intensity (a.u.); under “ATATTTAAAAAAGTCAACGGCGTCAAACATTTTGAAACGGCGGAGTCACCTAGTGCAG”, 16800 fluorescence intensity (a.u.); under “CTACTACTCTTTTCTCAGAGCTAGTGAGGGGCGGGCGGGCCGGAGTCACCTAGTGCAG”, 17500 fluorescence intensity (a.u.). Under “CCCCGGAAGGGGCGGGGAGGGGAGGGCGGCAGCGGCGCCGCGGAGTCACCTAGTGCAG” stands 18500 fluorescence intensity (a.u.). As to “TTTGGTGGTGTGCAAGTGGAGTGGTTTATAAAATTATGTCCGGAGTCACCTAGTGCAG”, the binding signal was 8980 fluorescence intensity (a.u.). Under “TCATCTGCTCCAAATTAAGCATTGCATCATCTACTCTGCCCGGAGTCACCTAGTGCAG” stands 8390 fluorescence intensity (a.u.); under “GTGGGCAGATTTAGTTTTAATGGGTGTGGGTACGGAGAGTCGGAGTCACCTAGTGCAG”, 8900 fluorescence intensity (a.u.); under “GGGGTGTGTGTGCTCGGCTACTCCGGTGGGTCGGGTCTGGCGGAGTCACCTAGTGCAG”, 12700 fluorescence intensity (a.u.). Under “TCCCCTACCGCTGCCCACCGCCGTCCACCACCGCCTTTCTCGGAGTCACCTAGTGCAG” stands 17000 fluorescence intensity (a.u.); under “TGATACTTGGCAGGCGTCGTCTCCAAATACCTGACCACTTCGGAGTCACCTAGTGCAG”, 8290 fluorescence intensity (a.u.); under “TTACTATACTATTAATATCTGATCACACCTGTCATACACACGGAGTCACCTAGTGCAG”, 9710 fluorescence intensity (a.u.). Under “AGAGCTTAATTTGGTATGTGTGTGTATATATATATATATACGGAGTCACCTAGTGCAG” stands 8150 fluorescence intensity (a.u.). For “GTTGGGGAGCGCGGCGGGGCGTCGGAGGAGTTGACAGGAGCGGAGTCACCTAGTGCAG”, the binding signal was 8910 fluorescence intensity (a.u.). Under “TTGCTCTTGTTAATGTTTGGCTTTCTTCTTCTTCTGCTGCCGGAGTCACCTAGTGCAG” stands 8600 fluorescence intensity (a.u.). For “TGTTTTGGACTTTTTGGTCAACGGCCCATCAAAGCAAGCCCGGAGTCACCTAGTGCAG”, the binding signal was 13000 fluorescence intensity (a.u.). Under “TGCCTCTGTTACCACACTCTCACCTTGCTTAATAAATGCTCGGAGTCACCTAGTGCAG” stands 9800 fluorescence intensity (a.u.). Under “GCTACTGGTGCCGGCCGCCGTCCTCCTGCTTCCGCCGCCGCGGAGTCACCTAGTGCAG” stands 9560 fluorescence intensity (a.u.). Under “TTAATTACTTCCTTTTCTTTTCTTTTCTTTTCCTTTTTTTCGGAGTCACCTAGTGCAG” stands 8110 fluorescence intensity (a.u.); under “CTCCATCGCTTCGCTCTTCGCCGGATCTAGCACCGACGGTCGGAGTCACCTAGTGCAG”, 9000 fluorescence intensity (a.u.).

Consider “ATTTGCACCTGTTGAATGGGCATGTCTTGTGTGTGTTTCTCGGAGTCACCTAGTGCAG”, for which the binding signal was 8400 fluorescence intensity (a.u.). Under “GACGAGACCGACGCCGTCATCCTCCTTCTCACGCTACCATCGGAGTCACCTAGTGCAG” stands 8040 fluorescence intensity (a.u.). In the case of “ACATGTGGAGGGAACAGGGCGTGGAATCAAGGGTCGGGATCGGAGTCACCTAGTGCAG”, the binding signal is 8290 fluorescence intensity (a.u.).

As for “CCTCACATCTTCTTCTTCATCTCCCTGTCTCTGTCTCTGTCGGAGTCACCTAGTGCAG”, the binding signal is 13500 fluorescence intensity (a.u.).

Take “GGAAAAGAACACCGGTCCATTTTGCAACTATTGTGAAGTTCGGAGTCACCTAGTGCAG”: the binding signal is 8220 fluorescence intensity (a.u.). As to “GACTTTTTAGCACATGTTTGACCGTTCGTCTTATTCAAAACGGAGTCACCTAGTGCAG”, the binding signal was 10800 fluorescence intensity (a.u.). Under “ACCCGTCTCTGTTCATCTCCACATCTTGTCTTCTCGCTGTCGGAGTCACCTAGTGCAG” stands 18100 fluorescence intensity (a.u.). Under “ATTTTCTACTCTTTTGGTCCCACTAGTCATAGACTCTTTTCGGAGTCACCTAGTGCAG” stands 10800 fluorescence intensity (a.u.); under “GGGCTTGCGATCGTGTTGTGTTGGGTTGGGTCTTGGGTTTCGGAGTCACCTAGTGCAG”, 29400 fluorescence intensity (a.u.); under “GGAGGAGGTGGCGGCGGAGGGGTTGGTGGTGGAGGTGGTCCGGAGTCACCTAGTGCAG”, 20800 fluorescence intensity (a.u.). Under “CGCCGTTGACTTTTCATATAATATTTAACAATTCGCTTTACGGAGTCACCTAGTGCAG” stands 36800 fluorescence intensity (a.u.). On to “CGGAGGGAGGCGGAGGCGGTGGTGGTGGTGGTGGTGCCGGCGGAGTCACCTAGTGCAG”, for which the binding signal was 12500 fluorescence intensity (a.u.). “CATGATCGCTGTGCACCTTCTGAATCATCTCTTCAATGGCCGGAGTCACCTAGTGCAG”: the binding signal was 9780 fluorescence intensity (a.u.). Under “CACGTCACCTGCATATGCCCTTCTTCCTCGCCGGCCACACCGGAGTCACCTAGTGCAG” stands 11000 fluorescence intensity (a.u.); under “CCCGGCGGCCCGATCACCACCTGCCCGAACACCATCCTCCCGGAGTCACCTAGTGCAG”, 8530 fluorescence intensity (a.u.). “CGTGTGGTTGATTGTGTGTGCGAGCCGAATGCTGCCTACTCGGAGTCACCTAGTGCAG”: the binding signal was 9260 fluorescence intensity (a.u.). Under “GCTGTCGTTGAATTTTTGTTTGTTTTCTTGGCGTGTTGCACGGAGTCACCTAGTGCAG” stands 13300 fluorescence intensity (a.u.). Under “GCTTGCTTGCTTGTTGCTTCCATTCCATTCCATTCCACACCGGAGTCACCTAGTGCAG” stands 10400 fluorescence intensity (a.u.); under “GCTAGGGTTTTTGGGTTCACTTTGAGGCTGTTTGGTTGGTCGGAGTCACCTAGTGCAG”, 15100 fluorescence intensity (a.u.); under “ACCTTCTTACCCACTCCACCCACTGACAACGTTGGCCACCCGGAGTCACCTAGTGCAG”, 9360 fluorescence intensity (a.u.). Under “ACTCTTATTGTTCAAATGAAAATGCTAGGGGTATAACTGCCGGAGTCACCTAGTGCAG” stands 8340 fluorescence intensity (a.u.). Consider “TGCCGTTGATTTTTTTTTAAACATGTTTGACCGTTCGTCTCGGAGTCACCTAGTGCAG”, for which the binding signal was 14900 fluorescence intensity (a.u.). Under “CTTTTTTAAACATGTTTGACCGTTCGTCTTATTTAAAAAACGGAGTCACCTAGTGCAG” stands 9350 fluorescence intensity (a.u.). Under “ACTGTTCGTCTTATTTAAAATTTTTTAAATATTATTTATACGGAGTCACCTAGTGCAG” stands 12300 fluorescence intensity (a.u.). Under “CGTTGACTTTTTTAAATATATTTAGCAGTTCGTCTTATTACGGAGTCACCTAGTGCAG” stands 16500 fluorescence intensity (a.u.); under “GCCGTTGACTTTTTTAAACATGTTTGACCGTTCGTCTTATCGGAGTCACCTAGTGCAG”, 45200 fluorescence intensity (a.u.). “TTTTAACATTTTTCTTGCACTGTTTGACCATTCGTCTTATCGGAGTCACCTAGTGCAG”: the binding signal is 10400 fluorescence intensity (a.u.). As to “ACTTATATTTTTTTAACGTTTGATTGTTCGTCTTATTAAACGGAGTCACCTAGTGCAG”, the binding signal was 9470 fluorescence intensity (a.u.). Under “GCCGTTGACTTTTTAACACATGTTTGACCATTCGTCTTATCGGAGTCACCTAGTGCAG” stands 60200 fluorescence intensity (a.u.); under “GACTTTTTAACACATGTTTGACCGTTCGTCTTATTCAAAACGGAGTCACCTAGTGCAG”, 10900 fluorescence intensity (a.u.). Under “ACTTTTTTAAACATGTTTGGCCGTTCGTCTTATTCAAAAACGGAGTCACCTAGTGCAG” stands 9620 fluorescence intensity (a.u.); under “ACCGTTGATTTTTTTAAACATGTTTGACCGTTCGTCTTATCGGAGTCACCTAGTGCAG”, 17100 fluorescence intensity (a.u.).

For the sequence “TTTTAAACATGTTTGACCGTTCGTCTTATTCAAAAAATTTCGGAGTCACCTAGTGCAG”, the binding signal was 8310 fluorescence intensity (a.u.).
